Consider 39 compounds from PubChem BioAssay (EPA / NIEHS).

Values joined by “and” are separate entries in the source; they are usually repeats but may differ in a detail not shown here. Identical values can stand only once. Some structures have more than one record in an assay (separate samples or runs), and their calls can disagree. Active and inactive are the calls of the source. How the source made its calls: active means hit-call score of the fitted dose curve at least 0.9, where 1 is the maximum; inactive means score below 0.9.

This assay is described as follows: CCTE_Padilla_ZF_144hpf_TERATOSCORE: (Legacy) CCTE's 144 Hour Post-fertilization zebrafish Assay Teratoscore, Padilla Lab (AID 2283679).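 On AC50: teratogenicity score from eye scoring of death hatching and malformations at 144 hpf.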 An excerpt:
CCTE_Padilla_ZF_144hpf is a whole embryo, multiplexed assay. Zebrafish embryos were exposed to chemicals starting 6 hr post-fertilization for 5 days in 96-well plates. Developing larvae were examined microscopically daily for malformation and mortality.CCTE_Padilla_ZF_144hpf_TERATOSCORE is one of one assay component(s) measured or calculated from the CCTE_Padilla_ZF_144hpf assay. It is designed to make measurements of developmental malformations and mortality as detected with brightfield microscopy.Data from the assay component CCTE_Padilla_ZF_144hpf_TERATOSCORE was analyzed into 1 assay endpoint. This assay endpoint, CCTE_Padilla_ZF_144hpf_TERATOSCORE, was analyzed in the positive analysis fitting direction relative to DMSO as the negative control and baseline of activity. Using a type of morphological reporter, gain-of-signal activity can be used to understand changes in developmental defect as they relate to the whole embryo. To generalize the intended target to other relatable targets, this assay endpoint is annotated to the malformation intended target family, where the subfamily is total.
Zebrafish husbandry: Wild type adult zebrafish (Danio rerio; undefined outbred stock obtained from Aquatic Research Organisms, Hampton, NH, 03842) were housed in an AAALAC-approved animal facility at 28C with a 14:10 h light: dark cycle (lights on at 08:30 h). Adult fish (2-3 females per male; density = 15-20 adults per tank) were kept in one of several 9-liter (L) flow-through colony tanks (Aquaneering Inc., San Diego, CA). All adults in a colony tank were placed in a 2 L (static) breeding tank (Aquatic Habitats, Apopka, FL) one hour prior to light onset. Typically, adults from two to three colony tanks were mated on the same day. Two hours after light onset the adults were returned to the colony tank. All embryos were gathered from each breeder tank, pooled, and placed in a 28C water bath for 2 h, followed by two washes with 0.06% bleach (v/v) in 10% Hanks' Balanced Salt Solution (13.7 mM NaCl 0.54 mM KCl, 25 uM Na2HPO4, 130 uM CaCl2 100 um MgSO4 and 420 um NaHCO3,), hereafter referred to as Hanks' solution, for 5 min in order to remove any residual bacteria or fungi. Immediately following washing, the embryos were examined, and healthy embryos were separated from dead or unfertilized eggs and moved into fresh Hanks'. Single Concentration Study: The chemicals were arrayed on a 96-well stock plate, 80 chemicals per plate, 20 mM concentration of each, with 16 DMSO (vehicle) controls. The embryos were exposed to the chemicals (80 Mfinal concentration, renewed daily) by immersion from 0 dpf until 5 dpf. Eighty micromolar was chosen as the highest concentration for two reasons (1) because the stock solutions were prepared at 20 mM in 100% DMSO. On 6 dpf, each embryo/larva was assessed for viability, hatching status and malformations. There were 4 embryos per concentration per chemical (each embryo on a separate microtiter plate). […] Chemical exposures: Zebrafish embryos were exposed in 96-well plates. Briefly, on day 0, approximately 6-8 h after fertilization, zebrafish embryos (with chorions) were placed 1 embryo per well in Millipore Multiscreen Nylon mesh plates (catalog number MANMN4050, Millipore Corp, Bedford, MA) and exposed to nominal concentrations of the chemicals. In each well, 1 ul of the chemical in DMSO from the stock plate was diluted with 250 ul of 10% Hanks' solution; the final DMSO concentration was 0.4% (v/v) in all wells; vehicle controls receives DMSO only. Each plate was sealed with a non-adhesive material (Type A, BioRad, Hercules, CA), covered with a lid, and wrapped in Parafilm to minimize evaporation. All embryos and larvae were kept in a 26C incubator with a 14:10 h light-dark cycle (with lights on at 08:30 h and off at 22:30 h). […]
Regarding `S=C(S)NCCNC(=S)S.[Mn+2].[S-]C([S-])=NCCN=C([S-])[S-].[Zn+2]`, the result was inactive and the AC50 was 29.3 µM (active).

Regarding `CCOC(=O)c1ccc(O)cc1`, the AC50 is 62.6 µM (active).

For `CCCOC(=O)c1ccc(C(=O)OCCC)nc1`, the AC50 is 1.7 µM (active). Consider `C#C[C@]1(O)CC[C@H]2[C@@H]3CCC4=CC(=O)CC[C@@H]4[C@H]3CC[C@@]21CC`, for which the result was inactive. As for `CCCCC(CC)CN1C(=O)C2C3C=CC(C3)C2C1=O` (stereo not given), the AC50 was 13 µM (active). For the compound `OB(O)O`, the call was inactive. Consider `COC(=O)CSc1cc(N=c2sc(=O)n3n2CCCC3)c(F)cc1Cl`, for which the AC50 was 0.0125 µM (active). As for `CCOC(=O)COc1cc(-n2ncc(C(F)(F)F)c(C)c2=O)c(F)cc1Cl`, the half-maximal activity concentration (AC50) is 0.458 µM (active). With `COC(=O)c1ccc(CNS(C)(=O)=O)cc1S(=O)(=O)NC(=O)Nc1nc(OC)cc(OC)n1`, the call was inactive.

With `N[C@@H](Cc1cc(I)c(Oc2ccc(O)c(I)c2)c(I)c1)C(=O)O`, the AC50 is 0.331 µM (active). Same read-out and setting: next, `O=C(Nc1ccc([N+](=O)[O-])cc1Cl)c1cc(Cl)ccc1O`: 1.65 µM (active). On to `CCCN(CCC)c1c([N+](=O)[O-])cc(C(F)(F)F)c(N)c1[N+](=O)[O-]`, for which the call was inactive. Same read-out and setting: then `CN(C)C(=O)Nc1ccc(Cl)c(Cl)c1`, with “inactive”; and `CCC(O)=C1C(=O)CC(C(=O)O)CC1=O` (stereo not given), with “inactive”. For the compound `COC(=O)c1ccccc1C(=O)O`, the compound was classed as inactive.

In the case of `CC(=O)S[C@@H]1CC2=CC(=O)CC[C@]2(C)[C@H]2CC[C@@]3(C)[C@@H](CC[C@@]34CCC(=O)O4)[C@H]12`, the AC50 is 38.3 µM (active).

As to `COC(=O)c1cccc(C)c1S(=O)(=O)NC(=O)Nc1nc(OCC(F)(F)F)nc(N(C)C)n1`, the outcome was inactive. As to `CCOC(=O)NCCOc1ccc(Oc2ccccc2)cc1`, the concentration at half-maximal activity (AC50) was 15.4 µM (active). On the same count and under the same terms, next, `CC(C)(C)[C@@H](O)[C@@H](Cc1ccc(Cl)cc1)n1cncn1`: 46.7 µM (active).

Take `C=CCOC(Cn1ccnc1)c1ccc(Cl)cc1Cl` (stereo not given): the AC50 was 2.91 µM (active). Regarding `CCCN(CCC)C(=O)SCC`, the compound was classed as inactive. As for `CCCCOC(=O)[C@@H](C)Oc1ccc(Oc2ccc(C(F)(F)F)cn2)cc1`, the AC50 is 5.45 µM (active). Turning to `CCOC(=O)C(C)Oc1ccc(Oc2nc3ccc(Cl)cc3o2)cc1` (stereo not given), the AC50 was 2.06 µM (active).

Take `Oc1ccc(C(c2ccc(O)cc2)C(Cl)(Cl)Cl)cc1`: the AC50 was 17.1 µM (active). Still for that read-out and setting: next, `C#CCOC(=O)[C@@H](C)Oc1ccc(Oc2ncc(Cl)cc2F)cc1`: 0.593 µM (active). Take `CC(=O)[C@H]1CC[C@H]2[C@@H]3CCC4=CC(=O)CC[C@]4(C)[C@H]3CC[C@]12C`: the AC50 was 8.03 µM (active). On to `c1ccc(Nc2ccccc2)cc1`, for which the AC50 is 64 µM (active). On the same count and under the same terms, next, `CCOC(=O)C(C)Oc1ccc(Oc2cnc3cc(Cl)ccc3n2)cc1` (stereo not given): 1.7 µM (active). Take `COc1nc(C)nc(NC(=O)NS(=O)(=O)c2ccccc2OCCCl)n1`: the result was inactive. As for `CCN(Cc1c(F)cccc1Cl)c1c([N+](=O)[O-])cc(C(F)(F)F)cc1[N+](=O)[O-]`, the AC50 was 0.00783 µM (active). For `CCCOC(=O)NCCCN(C)C`, the call was inactive. With `CC(C)CCCCCCc1ccc(O)cc1`, the AC50 was 8.06 µM (active). Regarding `COC(=O)c1ccccc1S(=O)(=O)NC(=O)Nc1nc(OC(F)F)cc(OC(F)F)n1`, the half-maximal activity concentration (AC50) was 3.02 µM (active).

On to `CCCCOC(=O)C(C)Oc1ccc(Oc2ccc(C(F)(F)F)cn2)cc1` (stereo not given), for which the AC50 is 16.1 µM (active). On the same count and under the same terms, next, `CSC(=O)c1cccc2nnsc12`: 12.7 µM (active). For `C[C@]12CC[C@@H]3c4ccc(O)cc4C[C@@H](CCCCCCCCCS(=O)CCCC(F)(F)C(F)(F)F)[C@H]3[C@@H]1CC[C@@H]2O` (stereo not given in full), the call was inactive. With `CC(C)(c1ccc(O)cc1)c1ccc(O)cc1`, the AC50 was 57 µM (active) and 66.2 µM (active). On the same count and under the same terms, next, `c1ccc2[nH]c(-c3cscn3)nc2c1`: 52.8 µM (active). For `O=C(c1ccccc1)C1CCCCC1`, the result was inactive.

The term AC50 denotes the concentration giving half of the maximal activity seen.
